The nature of experiment [1]: ATG_CRE_CIS: Attagene CIS-FACTORIAL HepG2 Assay for human cAMP Responsive Element (CRE) binding protein 3 (AID 2282926). The following applies: HepG2 CRE cis-reporter, Attagene multiplexed mRNA; actives raise or lower the signal. The essentials: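 Assay format: transient reporter transfection of HepG2, 24 h treatment, total RNA isolation with DNase I step. Reporter abundance read by fluorescence after PCR and capillary separation; DMSO-normalised gain or loss fitting.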

Experiment [2] concerns the target CCAAT/enhancer-binding protein beta (Homo sapiens) (UniProt P17676). The experiment in a line: ATG_C_EBP_CIS: Attagene CIS-FACTORIAL HepG2 Assay for human CCAAT/Enhancer Binding Protein (C/EBP) beta (AID 2282927). The settings on record: HepG2 Attagene cis-factorial transcription factor reporter; actives raise or lower the signal. In outline:
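HepG2 transiently transfected with multiplexed reporter units under cis-regulatory promoters reporting endogenous C/EBPb activity. After 24 h exposure, reporter mRNA assayed by RT-PCR, fluorescent labelling, HpaI digestion and capillary electrophoresis; bidirectional fitting versus DMSO.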

Experiment [3] can be described thus: ATG_CMV_CIS: Attagene CIS-FACTORIAL HepG2 Assay for human CMV (Internal Marker) (AID 2282928).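 Note: endpoint acts as a background internal control marker rather than a target.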 The settings on record: HepG2 CMV promoter reporter, transcription factor profiling; actives raise or lower the signal. In outline:
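24 h chemical treatment, HepG2 with transient multi-reporter transfection; RNA → oligo(dT) RT → PCR → 6-FAM extension → HpaI digest → CE fluorescence. Bidirectional fit, DMSO negative control.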

Experiment [4] in a line: ATG_DR4_LXR_CIS: Attagene CIS-FACTORIAL HepG2 Assay for human Liver X Receptor (LXR), DR4 submotif (AID 2282929). The following applies: HepG2 Attagene DR4 cis-reporter, mRNA transcription; actives raise or lower the signal. In outline:
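DR4 cis-reporter in HepG2, 24 h exposure. Detection: RT-PCR, 6-FAM labelling, CE fragment analysis. Endpoint fitted bidirectionally, DMSO = baseline.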

The target of experiment [5] is Aryl hydrocarbon receptor (Homo sapiens) (UniProt P35869). The experiment can be described thus: ATG_Ahr_CIS: Attagene CIS-FACTORIAL HepG2 Assay for human Aryl Hydrocarbon Receptor (Ahr) (AID 2282930). The following applies: HepG2 AhR cis-factorial reporter transcription; actives raise or lower the signal. The essentials:
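HepG2 cells transiently transfected with cis-element-driven multiplexed reporter units; endogenous AhR activity read as reporter mRNA 24 h after dosing, via RT-PCR, 6-FAM labelling, HpaI digestion and capillary electrophoresis. Bidirectional fit relative to DMSO.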

Experiment [6] can be described thus: ATG_AP_1_CIS: Attagene CIS-FACTORIAL HepG2 Assay for human Activator Protein 1 (AP-1) (AID 2282931). The following applies: HepG2 Attagene cis-factorial AP-1 reporter mRNA; actives raise or lower the signal. In outline:
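Cis-regulated reporter units transiently expressed in HepG2 report endogenous transcription-factor activity. Signal: reporter mRNA at 24 h, via RT-PCR and fluorescent capillary electrophoresis. Endpoint derived by bidirectional fitting, DMSO as negative control.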

The nature of experiment [7]: ATG_AP_2_CIS: Attagene CIS-FACTORIAL HepG2 Assay for human Activator Protein 2 (AP-2) (AID 2282932). The settings on record: HepG2 AP-2 cis-reporter, Attagene transcription factor profiling; actives raise or lower the signal. In outline: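 Liver-derived HepG2 line, cis-reporter system measuring endogenous factors; 24 h dosing; reporter mRNA detected by fluorescent RT-PCR and capillary electrophoresis.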

Experiment [8] in a line: ATG_BRE_CIS: Attagene CIS-FACTORIAL HepG2 Assay for human Bone Morphogenetic Protein (BMP) Response Element (BRE) (AID 2282933). The following applies: HepG2 BMP response element reporter, Attagene transcription factor profiling; actives raise or lower the signal. In outline: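 Transient MRTU transfection of human HepG2 liver cells; 24 h compound treatment; total RNA isolated, reverse-transcribed, PCR-amplified, 6-FAM labelled, HpaI-cut, capillary electrophoresis. DMSO = negative control/baseline, bidirectional fit.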

For experiment [9], the target named is Retinoic acid receptor alpha (Homo sapiens) (UniProt P10276). The experiment in a line: ATG_DR5_RAR_CIS: Attagene CIS-FACTORIAL HepG2 Assay for human Retinoic Acid Receptor Alpha (RARE), DR5 submotif (AID 2282934). The settings on record: HepG2 Attagene cis-factorial RARE DR5 reporter, mRNA; actives raise or lower the signal. The essentials: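 HepG2 cells transiently transfected with multiplexed reporter units; DR5 cis-element drives reporter through endogenous transcription factors. After 24 h dosing, reporter mRNA quantified by RT-PCR, fluorescent labeling, HpaI digestion and capillary electrophoresis; bidirectional fitting versus DMSO.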
Retinoic acid receptor alpha (Homo sapiens), sequence (P10276 whole entry, looked up): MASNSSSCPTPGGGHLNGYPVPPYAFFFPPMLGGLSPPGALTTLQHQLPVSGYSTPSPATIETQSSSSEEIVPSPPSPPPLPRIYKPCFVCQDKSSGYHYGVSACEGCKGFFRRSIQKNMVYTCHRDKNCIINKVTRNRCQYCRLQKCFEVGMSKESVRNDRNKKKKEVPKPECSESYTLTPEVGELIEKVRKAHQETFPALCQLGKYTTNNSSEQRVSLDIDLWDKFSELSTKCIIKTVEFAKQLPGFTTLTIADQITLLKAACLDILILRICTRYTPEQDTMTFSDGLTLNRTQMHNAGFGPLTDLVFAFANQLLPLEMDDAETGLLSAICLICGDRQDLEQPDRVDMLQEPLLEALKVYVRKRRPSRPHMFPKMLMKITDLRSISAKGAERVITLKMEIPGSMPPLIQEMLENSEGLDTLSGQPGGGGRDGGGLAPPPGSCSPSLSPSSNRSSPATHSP

Experiment [10] has as its target Transcription factor E2F1 (Homo sapiens) (UniProt Q01094). The experiment in a line: ATG_E2F_CIS: Attagene CIS-FACTORIAL HepG2 Assay for human E2F Transcription Factor 1 (AID 2282935). The following applies: HepG2 Attagene cis-reporter, E2F reporter RNA transcripts; actives raise or lower the signal. The essentials: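 Liver-derived HepG2 cells expressing transfected promoter-driven reporter units received test chemical for 24 hours. Signal gains or losses were fitted bidirectionally against DMSO.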

A short description of experiment [11]: ATG_E_Box_CIS: Attagene CIS-FACTORIAL HepG2 Assay for human Enhancer Box (E-box) (AID 2282936). The following applies: HepG2 E-box cis-reporter transcription, actives raise or lower the signal. The essentials: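 In this cell-based setup, HepG2 cells bearing transfected promoter-driven reporter units were exposed to chemicals for 24 h; reporter transcripts were amplified, 6-FAM-labelled, cut with HpaI and sized by capillary electrophoresis.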

Experiment [12] in a line: ATG_M_61_CIS: Attagene CIS-FACTORIAL HepG2 Assay for M61 Transcription Factor (Internal Marker) (AID 2282937). The following applies: HepG2 Attagene CIS-FACTORIAL M61 internal marker reporter; actives raise or lower the signal. In outline:
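Background-control endpoint: HepG2 cells with cis-regulated reporter constructs, 24 h exposure, reporter mRNA detected via fluorescent primer extension and capillary electrophoresis; values from bidirectional fitting with DMSO baseline.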

The nature of experiment [13]: ATG_EGR_CIS: Attagene CIS-FACTORIAL HepG2 Assay for human Early Growth Response 1 (EGR1) (AID 2282938). The following applies: HepG2 Attagene CIS-FACTORIAL EGR reporter mRNA; actives raise or lower the signal. In outline: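 Endpoint derived by bidirectional fitting versus DMSO vehicle. Method: cis-promoter reporter units transfected into HepG2, 24 h dosing, RNA isolation, RT-PCR with 6-FAM primer extension and HpaI digestion, then capillary electrophoresis fluorescence detection.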

A short description of experiment [14]: APR_HepG2_MicrotubuleCSK_72hr: Apredica 72-hour HepG2 Assay for Microtubule CSK Stabilty (AID 2282919). The settings on record: HepG2 microtubule cytoskeleton, high-content imaging, actives raise or lower the signal. The essentials:
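HepG2, 72 hr cmpd exposure, 0.39–200 uM (10 pts, duplicate), 0.5% DMSO. 3.7% formaldehyde fix, 0.5% Triton perm, anti-alpha-tubulin/Cy5 plus Hoechst. HCS fluorescence intensity; bidirectional fit vs DMSO baseline; taxol as positive control.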

The nature of experiment [15]: APR_HepG2_P-H2AX_24hr: Apredica 24-hour HepG2 Assay for H2AX Phosphorylation (AID 2282920). The following applies: high-content imaging, actives raise or lower the signal. In outline:
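HepG2, 24 hr, cpd 0.39–200 uM (10 conc, duplicate), DMSO 0.5% v/v final. Fix 3.7% formaldehyde, Triton X-100 permeabilize, anti-phospho-H2A.x 1:200 + Hoechst 2 ug/mL. Imaged, bidirectional fit vs DMSO.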

The nature of experiment [16]: APR_HepG2_StressKinase_72hr: Apredica 72-hour HepG2 Assay for Stress Kinase (AID 2282921). The following applies: HepG2 stress kinase (phospho-c-Jun) imaging, actives raise or lower the signal. The essentials:
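After a 72 h compound treatment spanning 0.39 to 200 uM, formaldehyde-fixed cells are labelled for phosphorylated c-Jun and nuclei, imaged by automated fluorescence microscopy, and activity is fitted in both directions relative to DMSO controls.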

Experiment [17] in a line: APR_HepG2_StressKinase_24hr: Apredica 24-hour HepG2 Assay for Stress Kinase (AID 2282922). The settings on record: HepG2 stress kinase (phospho-c-Jun) imaging, actives raise or lower the signal. The essentials: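 Read-out: phospho-c-Jun immunofluorescence (Cy3 secondary) quantified by high-content imaging at 20x, nuclei defined by Hoechst 33342. Human HepG2 liver cells dosed 24 hr, 0.39–200 uM, DMSO 0.5% v/v; gain or loss of signal fitted relative to DMSO.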

A short description of experiment [18]: APR_HepG2_MitoMass_72hr: Apredica 72-hour HepG2 Assay for Mitochondrial Mass (AID 2282924).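 Note: MitoTracker Red CMXRos stain intensity per cell imaged as mitochondrial mass.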 The settings on record: high-content imaging, actives raise or lower the signal. In outline:
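Read-out: MitoTracker Red fluorescence intensity from automated imaging (20x, six fields per well) in human HepG2 liver cells. Dosing ran 72 hr, 0.39–200 uM, 0.5% DMSO; bidirectional curve fitting versus DMSO baseline.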

Experiment [19] can be described thus: APR_HepG2_NuclearSize_72hr: Apredica 72-hour HepG2 Assay for Nuclear Size (AID 2282925). The following applies: high-content imaging, actives raise or lower the signal. The essentials: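 Read-out: nuclear diameter from Hoechst 33342 images (ArrayScan, 20x, six fields/well), via cell-cycle image analysis. HepG2 were dosed 0.39–200 uM for 72 hr in 0.5% DMSO. Bidirectional fit relative to DMSO.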

Activity calls are given as the source filed them. Rule for the calls: active = hit-call score of the fitted dose curve at least 0.9, where 1 is the maximum; inactive = score below 0.9.

Transcription factor E2F1 (Homo sapiens), sequence (Q01094 whole entry, looked up): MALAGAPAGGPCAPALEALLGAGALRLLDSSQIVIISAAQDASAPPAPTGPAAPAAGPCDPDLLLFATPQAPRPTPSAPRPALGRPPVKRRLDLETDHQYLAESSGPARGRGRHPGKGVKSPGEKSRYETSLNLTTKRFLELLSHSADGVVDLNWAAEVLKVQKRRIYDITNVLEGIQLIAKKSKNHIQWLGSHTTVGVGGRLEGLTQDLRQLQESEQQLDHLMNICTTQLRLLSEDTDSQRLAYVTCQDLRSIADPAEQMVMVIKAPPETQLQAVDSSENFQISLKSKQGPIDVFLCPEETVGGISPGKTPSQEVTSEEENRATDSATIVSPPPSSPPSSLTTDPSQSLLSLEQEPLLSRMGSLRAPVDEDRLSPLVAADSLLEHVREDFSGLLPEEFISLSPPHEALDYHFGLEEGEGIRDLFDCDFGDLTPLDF
CCAAT/enhancer-binding protein beta (Homo sapiens), sequence (P17676 whole entry, looked up): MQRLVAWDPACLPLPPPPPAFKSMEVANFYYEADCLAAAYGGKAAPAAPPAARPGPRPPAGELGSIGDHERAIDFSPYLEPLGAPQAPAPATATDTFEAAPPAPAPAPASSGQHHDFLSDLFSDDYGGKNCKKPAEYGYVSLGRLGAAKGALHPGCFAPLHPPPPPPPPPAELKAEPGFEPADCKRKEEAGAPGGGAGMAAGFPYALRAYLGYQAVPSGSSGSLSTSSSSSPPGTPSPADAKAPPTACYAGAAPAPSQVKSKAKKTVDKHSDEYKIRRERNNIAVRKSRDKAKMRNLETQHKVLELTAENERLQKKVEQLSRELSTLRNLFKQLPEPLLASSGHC
Aryl hydrocarbon receptor (Homo sapiens), sequence (P35869 whole entry, looked up): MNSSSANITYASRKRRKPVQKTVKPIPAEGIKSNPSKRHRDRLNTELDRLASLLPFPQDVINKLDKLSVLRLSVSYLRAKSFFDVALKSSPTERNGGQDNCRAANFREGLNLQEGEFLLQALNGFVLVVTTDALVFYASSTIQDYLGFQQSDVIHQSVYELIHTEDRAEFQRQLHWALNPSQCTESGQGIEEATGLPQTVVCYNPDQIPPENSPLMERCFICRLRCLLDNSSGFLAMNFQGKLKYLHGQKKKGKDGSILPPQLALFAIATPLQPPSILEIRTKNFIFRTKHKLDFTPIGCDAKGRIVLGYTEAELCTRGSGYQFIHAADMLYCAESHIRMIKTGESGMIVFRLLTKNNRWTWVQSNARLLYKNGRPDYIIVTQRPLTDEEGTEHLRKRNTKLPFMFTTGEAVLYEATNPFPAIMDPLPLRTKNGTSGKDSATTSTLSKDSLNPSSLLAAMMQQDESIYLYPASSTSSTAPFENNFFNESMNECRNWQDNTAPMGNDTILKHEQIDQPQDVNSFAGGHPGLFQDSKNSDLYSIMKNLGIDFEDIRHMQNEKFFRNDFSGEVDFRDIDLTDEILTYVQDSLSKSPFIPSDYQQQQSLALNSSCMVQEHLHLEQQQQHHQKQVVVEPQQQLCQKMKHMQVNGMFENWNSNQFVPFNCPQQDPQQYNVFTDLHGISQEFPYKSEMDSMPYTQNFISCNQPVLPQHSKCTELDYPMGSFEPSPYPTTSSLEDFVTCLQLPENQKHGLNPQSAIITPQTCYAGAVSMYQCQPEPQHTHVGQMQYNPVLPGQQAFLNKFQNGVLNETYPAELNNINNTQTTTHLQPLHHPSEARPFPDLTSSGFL

For `Cc1cccc(C)c1NC(=O)CN1CCCC1=O`, the result in experiment [1], in [2], in experiment [3], in experiment [4], in experiment [5] and in [6] was inactive. Moreover, the outcome in experiment [7], in experiment [8], in experiment [9], in experiment [10], in experiment [11] and in experiment [12] was inactive. Also, in experiment [13], the outcome was inactive.
Regarding `Cc1cc(C)cc(C)c1`, the call in [14], in experiment [15], in experiment [16], in [17], in [18] and in experiment [19] was inactive. Moreover, the compound was classed as inactive in experiment [1], in [2], in experiment [3], in [4], in experiment [6] and in experiment [7]. For the same compound, the result in experiment [8], in experiment [9], in experiment [10], in experiment [12] and in [13] was inactive.
Consider `Fc1cccc(Cl)c1CCl`, for which the AC50 in experiment [1] was 41800 nM (active). The outcome in experiment [2], in [3], in [4], in experiment [5], in experiment [6] and in [7] was inactive. The compound was classed as inactive in experiment [8], in experiment [9], in [10], in experiment [11], in experiment [12] and in experiment [13].
`CCC[CH2][Sn]([Cl])([Cl])[CH2]CCC`: the AC50 is 947 nM (active) in experiment [1]; 330 nM (active) in experiment [2]; 721 nM (active) in experiment [3]; 807 nM (active) in experiment [4]; 316 nM (active) in experiment [8]; 1240 nM (active) in [13]. Moreover, the outcome in experiment [5], in experiment [6], in experiment [7], in experiment [9], in experiment [10] and in experiment [11] was inactive. In [12], the compound was called inactive.
In the case of `C1CN2CCN1CC2`, the compound was classed as inactive in [1], in [2], in experiment [3], in experiment [4], in experiment [5] and in experiment [6]. In addition, the result in [7], in [8], in [9], in experiment [10], in experiment [11] and in [12] was inactive. In addition, the result in experiment [13] was inactive.

For the origin of these results see PubChem BioAssay (EPA / NIEHS).
